Experimental data: PubChem BioAssay AID1159580 (chemical genetic matrix, 2015)
Several values for one entry are separate records, joined by “and”; a condition that tells them apart may be missing. Identical values can stand only once. The campaign covered roughly 5,500 compounds. About 2,000 (36%) were called active. About 18% were inconclusive and are not listed. Cut-off read from the data, not from the text of the source: active = normalized growth mostly below about 0.91 (no sharp cut-off); inconclusive = no clear call, values can overlap the other calls; inactive = mostly above about 0.92. The list shows a part of the results.

Assay: chemical genetic growth profiling, strain panel (AID 1159580);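 note: tested at 20 µM; growth read once vehicle control cultures reached saturation at 30 °C; 1 = growth at the plate median or of vehicle wells; lower values mean less growth of the strain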
Settings: growth OD

Measured: normalized growth

N#C/C(=N/Nc1ccc(C(F)(F)F)cc1)C(=O)C1CC1
inactive: S. cerevisiae deletion strains, locus YAL013W, strain DEP1, stronger effect = lower value 0.942 | S. cerevisiae deletion strains, locus YAR019C, strain CDC15, stronger effect = lower value 0.952 | S. cerevisiae deletion strains, locus YBL105C, strain PKC1, stronger effect = lower value 0.947 | S. cerevisiae deletion strains, locus YBR135W, strain CKS1, stronger effect = lower value 0.941 | S. cerevisiae deletion strains, locus YBR136W, strain MEC1, stronger effect = lower value 0.942 | S. cerevisiae deletion strains, locus YBR160W, strain CDC28, stronger effect = lower value 0.942 | S. cerevisiae deletion strains, locus YBR229C, strain ROT2, stronger effect = lower value 0.96 | S. cerevisiae deletion strains, locus YCL061C, strain MRC1, stronger effect = lower value 0.978 | S. cerevisiae deletion strains, locus YDL017W, strain CDC7, stronger effect = lower value 0.953 | S. cerevisiae deletion strains, locus YDL028C, strain MPS1, stronger effect = lower value 0.938 | S. cerevisiae deletion strains, locus YDL101C, strain DUN1, stronger effect = lower value 0.976 and 0.966 | S. cerevisiae deletion strains, locus YDL108W, strain KIN28, stronger effect = lower value 0.937 | S. cerevisiae deletion strains, locus YDL132W, strain cdc53, stronger effect = lower value 0.937 | S. cerevisiae deletion strains, locus YDL214C, strain PRR2, stronger effect = lower value 0.904 | S. cerevisiae deletion strains, locus YDR052C, strain DBF4, stronger effect = lower value 0.953 | S. cerevisiae deletion strains, locus YDR054C, strain cdc34, stronger effect = lower value 0.95 | S. cerevisiae deletion strains, locus YDR150W, strain NUM1, stronger effect = lower value 0.928 | S. cerevisiae deletion strains, locus YDR226W, strain ADK1, stronger effect = lower value 0.97 | S. cerevisiae deletion strains, locus YDR477W, strain SNF1, stronger effect = lower value 0.932 | S. cerevisiae deletion strains, locus YER123W, strain YCK3, stronger effect = lower value 0.88 | S. cerevisiae deletion strains, locus YER133W, strain GLC7, stronger effect = lower value 0.93 | S. cerevisiae deletion strains, locus YFL009W, strain cdc4, stronger effect = lower value 0.942 | S. cerevisiae deletion strains, locus YFL029C, strain CAK1, stronger effect = lower value 0.945 | S. cerevisiae deletion strains, locus YFR003C, strain YPI1, stronger effect = lower value 0.95 | S. cerevisiae deletion strains, locus YFR019W, strain FAB1, stronger effect = lower value 0.92 | S. cerevisiae deletion strains, locus YFR028C, strain CDC14, stronger effect = lower value 0.964 | S. cerevisiae deletion strains, locus YGR040W, strain KSS1, stronger effect = lower value 0.905 | S. cerevisiae deletion strains, locus YGR052W, strain FMP48, stronger effect = lower value 0.922 | S. cerevisiae deletion strains, locus YGR078C, strain PAC10, stronger effect = lower value 0.957 | S. cerevisiae deletion strains, locus YGR092W, strain DBF2, stronger effect = lower value 0.855 | S. cerevisiae deletion strains, locus YGR229C, strain SMI1, stronger effect = lower value 0.948 | S. cerevisiae deletion strains, locus YHR079C, strain IRE1, stronger effect = lower value 0.958 | S. cerevisiae deletion strains, locus YHR082C, strain KSP1, stronger effect = lower value 0.989 | S. cerevisiae deletion strains, locus YHR087W, strain rtc3, stronger effect = lower value 0.951 | S. cerevisiae deletion strains, locus YHR205W, strain SCH9, stronger effect = lower value 0.889 | S. cerevisiae deletion strains, locus YIL147C, strain SLN1, stronger effect = lower value 0.941 | S. cerevisiae deletion strains, locus YJL095W, strain BCK1, stronger effect = lower value 0.913 | S. cerevisiae deletion strains, locus YJL128C, strain PBS2, stronger effect = lower value 0.924 | S. cerevisiae deletion strains, locus YJL157C, strain FAR1, stronger effect = lower value 0.94 | S. cerevisiae deletion strains, locus YJL187C, strain SWE1, stronger effect = lower value 0.98 | S. cerevisiae deletion strains, locus YJR016C, strain ILV3, stronger effect = lower value 0.931 | S. cerevisiae deletion strains, locus YJR043C, strain POL32, stronger effect = lower value 0.952 | S. cerevisiae deletion strains, locus YJR066W, strain TOR1 (second series), stronger effect = lower value 0.897 | S. cerevisiae deletion strains, locus YJR066W, strain TOR1, stronger effect = lower value 0.997 | S. cerevisiae deletion strains, locus YJR075W, strain HOC1, stronger effect = lower value 0.975 | S. cerevisiae deletion strains, locus YKL048C, strain ELM1, stronger effect = lower value 0.928 | S. cerevisiae deletion strains, locus YKL067W, strain YNK1, stronger effect = lower value 0.904 | S. cerevisiae deletion strains, locus YKL101W, strain HSL1, stronger effect = lower value 0.874 | S. cerevisiae deletion strains, locus YKL193C, strain SDS22, stronger effect = lower value 0.943 | S. cerevisiae deletion strains, locus YKL203C, strain TOR2, stronger effect = lower value 0.996 | S. cerevisiae deletion strains, locus YLR058C, strain SHM2 (second series), stronger effect = lower value 0.975 | S. cerevisiae deletion strains, locus YLR133W, strain CKI1, stronger effect = lower value 0.909 | S. cerevisiae deletion strains, locus YLR403W, strain SFP1, stronger effect = lower value 0.898 | S. cerevisiae deletion strains, locus YML070W, strain DAK1, stronger effect = lower value 0.895 | S. cerevisiae deletion strains, locus YMR001C, strain CDC5, stronger effect = lower value 0.95 | S. cerevisiae deletion strains, locus YMR205C, strain PFK2 (second series), stronger effect = lower value 0.917 | S. cerevisiae deletion strains, locus YMR219W, strain ESC1, stronger effect = lower value 0.986 | S. cerevisiae deletion strains, locus YMR263W, strain SAP30, stronger effect = lower value 0.956 | S. cerevisiae deletion strains, locus YMR277W, strain FCP1, stronger effect = lower value 0.937 | S. cerevisiae deletion strains, locus YNL006W, strain LST8, stronger effect = lower value 0.947 | S. cerevisiae deletion strains, locus YNL020C, strain ARK1, stronger effect = lower value 0.914 | S. cerevisiae deletion strains, locus YNL128W, strain TEP1, stronger effect = lower value 0.956 | S. cerevisiae deletion strains, locus YNL153C, strain GIM3, stronger effect = lower value 0.981 | S. cerevisiae deletion strains, locus YNL161W, strain CBK1, stronger effect = lower value 0.949 | S. cerevisiae deletion strains, locus YNL183C, strain NPR1, stronger effect = lower value 0.941 | S. cerevisiae deletion strains, locus YNL207W, strain RIO2, stronger effect = lower value 0.95 | S. cerevisiae deletion strains, locus YNL222W, strain SSU72, stronger effect = lower value 0.947 | S. cerevisiae deletion strains, locus YNL298W, strain CLA4 (second series), stronger effect = lower value 0.842 | S. cerevisiae deletion strains, locus YNL307C, strain MCK1 (second series), stronger effect = lower value 0.905 | S. cerevisiae deletion strains, locus YNL322C, strain KRE1, stronger effect = lower value 0.981 | S. cerevisiae deletion strains, locus YOL078W, strain AVO1, stronger effect = lower value 0.936 | S. cerevisiae deletion strains, locus YOL136C, strain PFK27, stronger effect = lower value 0.866 | S. cerevisiae deletion strains, locus YOR061W, strain CKA2, stronger effect = lower value 0.926 | S. cerevisiae deletion strains, locus YOR119C, strain RIO1, stronger effect = lower value 0.973 | S. cerevisiae deletion strains, locus YOR231W, strain MKK1, stronger effect = lower value 0.89 | S. cerevisiae deletion strains, locus YOR329C, strain SCD5, stronger effect = lower value 0.958 | S. cerevisiae deletion strains, locus YPL031C, strain PHO85, stronger effect = lower value 0.922 | S. cerevisiae deletion strains, locus YPL055C, strain LGE1, stronger effect = lower value 0.83 | S. cerevisiae deletion strains, locus YPL153C, strain RAD53, stronger effect = lower value 0.929 | S. cerevisiae deletion strains, locus YPL204W, strain HRR25, stronger effect = lower value 0.894 | S. cerevisiae deletion strains, locus YPL209C, strain IPL1, stronger effect = lower value 0.955 | S. cerevisiae deletion strains, locus YPL256C, strain CLN2, stronger effect = lower value 0.977 | S. cerevisiae deletion strains, locus YPR025C, strain CCL1, stronger effect = lower value 0.95 | S. cerevisiae deletion strains, locus YPR106W, strain ISR1, stronger effect = lower value 0.951 | S. cerevisiae deletion strains, locus YPR111W, strain DBF20, stronger effect = lower value 0.912 | S. cerevisiae deletion strains, locus YPR135W, strain CTF4, stronger effect = lower value 0.829 | S. cerevisiae deletion strains, strain NNK1, stronger effect = lower value 0.971 | S. cerevisiae deletion strains, strain TSCII, stronger effect = lower value 0.947 | S. cerevisiae strains, strain wild type, stronger effect = lower value 0.943
0.482 (active) and 1.02 (inactive): S. cerevisiae deletion strains, locus YHR030C, strain SLT2, stronger effect = lower value
active: S. cerevisiae deletion strains, locus YDL134C, strain PPH21, stronger effect = lower value 0.791 | S. cerevisiae deletion strains, locus YEL061C, strain CIN8, stronger effect = lower value 0.857 | S. cerevisiae deletion strains, locus YLR039C, strain RIC1, stronger effect = lower value 0.565 | S. cerevisiae deletion strains, locus YLR085C, strain ARP6, stronger effect = lower value 0.503 | S. cerevisiae deletion strains, locus YLR113W, strain HOG1, stronger effect = lower value 0.835 | S. cerevisiae deletion strains, locus YLR262C, strain YPT6, stronger effect = lower value 0.68 | S. cerevisiae deletion strains, locus YML094W, strain GIM5, stronger effect = lower value 0.841 | S. cerevisiae deletion strains, locus YMR307W, strain GAS1, stronger effect = lower value 0.535 | S. cerevisiae deletion strains, locus YNR030W, strain Alg12, stronger effect = lower value 0.773 | S. cerevisiae deletion strains, locus YPL241C, strain CIN2, stronger effect = lower value 0.76
